The text below walks through data of PubChem BioAssay (NCI).

Compounds without any hit were thinned out: in the full panel of roughly 79,000, 15% have a hit. A number with no mark means an inactive call. Activity calls are given as the source filed them. No stated cut-off is given here; in the data, active means growth inhibition above about 70%; inactive means the rest.

A short description of assay [1]: NCI Yeast Anticancer Drug Screen. Data for the rad50 strain (AID 155).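 Further: 0% = growth of vehicle-only cultures of the same strain.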 The note with it: S. cerevisiae rad50 strain growth inhibition; at 50.0 µM; hits give high values. The essentials:
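Cells are treated with compound, grown, and their growth is then scored against vehicle-only cultures of the same repair-deficient yeast strain.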

The nature of assay [2]: NCI Yeast Anticancer Drug Screen. Data for the mec2-1 strain (AID 157). The note with it: S. cerevisiae mec2-1 strain, at 50.0 µM, hits give high values. An outline of the steps:
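Using mec2-1 yeast: add compound, measure growth, express inhibition versus vehicle-treated cultures.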

Assay [3] in a line: NCI Yeast Anticancer Drug Screen. Data for the sgs1 mgt1 strain (AID 161).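 Further: 0% = growth of cultures given vehicle only.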 The note with it: S. cerevisiae sgs1 mgt1 strain, at 50.0 µM, hits give high values. The essentials: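 Yeast cells carrying a defined DNA-repair defect were exposed to test compounds. Growth inhibition was measured relative to vehicle-treated controls.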
A short description of assay [4]: NCI Yeast Anticancer Drug Screen. Data for the cln2 rad14 strain (AID 165).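 Further: 0% = growth equal to vehicle treated cultures.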 Conditions: S. cerevisiae cln2 rad14 strain, at 50.0 µM, hits give high values. The essentials: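 Yeast strain cln2 rad14, bearing defects in cell cycle control and DNA repair, serves as the test system; values reflect growth inhibition compared with vehicle.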
Assay [5] can be described thus: NCI Yeast Anticancer Drug Screen. Data for the bub3 strain (AID 167). The note with it: S. cerevisiae bub3 mutant strain, at 50.0 µM, hits give high values. An outline of the steps: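 Part of a panel of yeast mutants defective in DNA damage repair or cell cycle regulation. Each strain is grown with compound, and inhibition is calculated relative to solvent-treated cultures.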

Assay [6] is described as follows: NCI Yeast Anticancer Drug Screen. Data for the mlh1 rad18 strain (AID 175). Conditions: S. cerevisiae mlh1 rad18 strain growth inhibition; at 50.0 µM; hits give high values. The essentials:
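Steps: expose repair-defective yeast to compound; measure growth; express inhibition against vehicle-treated controls.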

`Cc1ccc(C2=C(Cl)C(=O)C(c3ccc(C)cc3)=C(Cl)C2=O)cc1`: the growth inhibition in assay [1] is -15.8%; in assay [2], 10.3%; in assay [3], -13.8%; in assay [4], -3.95%; in assay [5], -57.5%; in assay [6] it was -14.4%.

On to `Cc1ccc(N=NC(=O)NNc2ccc(C)cc2Br)c(Br)c1`, for which the growth inhibition is 19.4% in assay [1]; -8.8% in assay [2]; -3.8% in assay [3]; 15.2% in assay [4]; -6.5% in assay [5]; 14.6% in assay [6].

Take `CCN(C(=S)Nc1cccc(C(F)(F)F)c1)c1ccccc1`: the growth inhibition was 38.1% in assay [1]; 22.9% in assay [2]; 49% in assay [3]; 13.9% in assay [4]; 41% in assay [5]; 22.6% in assay [6].

As to `CCCCCCCC/C=C\CCCCCCCC(=O)Cl`, the growth inhibition was -19% in assay [1]; -33.8% in assay [2]; -14% in assay [3]; -55.9% in assay [4]; -8.85% in assay [5]; -23.1% in assay [6].

Turning to `CSc1n[n+](-c2ccccc2)cs1`, the growth inhibition in assay [1] is 6.3%; in assay [2], 6.15%; in assay [3] it was 4.4%; in assay [4], 6.9%; in assay [5] it was 21.7%; in assay [6], -3.35%.

Turning to `O=C(Nc1c(O)[nH][nH]c1=O)c1ccccc1`, the growth inhibition in assay [1] is 0.45%; in assay [2] it was -0.05%; in assay [3], -9.7%; in assay [4], -36%; in assay [5] it was -15.7%; in assay [6], -0.1%.

Take `CCCC(=O)NC(Nc1ccc(S(=O)(=O)Nc2ccc(OC)nn2)cc1)(C(F)(F)F)C(F)(F)F`: the growth inhibition in assay [1] was 1.55%; in assay [2], -19.1%; in assay [3] it was -0.6%; in assay [4] it was 0.35%; in assay [5] it was -16.8%; in assay [6] it was -9.25%.

Consider `S=C(S)N1CCN(c2ccc(Cl)c(Cl)c2)CC1`, for which the growth inhibition was 4% in assay [1]; -1.65% in assay [2]; 20.9% in assay [3]; 2.95% in assay [4]; 8.1% in assay [5]; 57.6% in assay [6].

Regarding `CCOC(=O)C(C#N)(C1C=CCC1)C1C=CCC1` (stereo not given), the growth inhibition is -1.9% in assay [1]; -0.1% in assay [2]; 14.3% in assay [3]; 43.9% in assay [4]; 46.3% in assay [5]; 13.3% in assay [6].

As for `CC1CCC2(CC1)CC(=O)N(N1CCCCC1)C2=O` (stereo not given), the growth inhibition is 11.3% in assay [1]; 10.8% in assay [2]; 26.8% in assay [3]; 17.1% in assay [4]; 3.3% in assay [5]; 23.9% in assay [6].

Consider `O=C(Nc1ccccc1Cl)Oc1ccc(Cl)cc1Cc1ccccc1`, for which the growth inhibition in assay [1], in assay [2], in assay [3], in assay [4], in assay [5] and in assay [6] was 99.7% (active) in each case.

With `CCC12C[N+]3([O-])CCc4c([nH]c5ccccc45)C(C(=O)OC)(c4cc5c(cc4OC)N(C)C4C(O)(C(=O)OC)C(OC(C)=O)C6(CC)C=CCN7CCC54C76)CC(C3)C1O2` (stereo not given), the growth inhibition was -8.15% in assay [1]; -24.1% in assay [2]; -14% in assay [3]; -9.8% in assay [4]; -2.2% in assay [5]; -31.7% in assay [6].

Regarding `CCCCC/C(C)=C(\C#N)C(=O)OC`, the growth inhibition was -5.4% in assay [1]; -29.1% in assay [2]; -19.2% in assay [3]; -15.3% in assay [4]; -34% in assay [5]; -27.4% in assay [6].

In the case of `COc1ccccc1/C=C1/Sc2scc(CC(=O)Nc3ccccc3)[n+]2C1=O`, the growth inhibition in assay [1] is 8.9%; in assay [2], 4%; in assay [3], 23.6%; in assay [4], 17.7%; in assay [5], -4.7%; in assay [6], 24.8%.

`Cc1nc(C)c(N2CCN(S(N)(=O)=O)CC2)c(=O)[nH]1`: the growth inhibition in assay [1] is -70.3%; in assay [2], -26.9%; in assay [3], -30.8%; in assay [4], 6.6%; in assay [5], 3.4%; in assay [6], -21.8%.

As for `Cc1cccc(OC(=O)Oc2cccc(C)c2)c1`, the growth inhibition in assay [1] is -5.75%; in assay [2] it was -9.25%; in assay [3] it was -4.35%; in assay [4] it was -15.7%; in assay [5] it was 20.6%; in assay [6] it was 31.1%.

On to `CN(C)CN1CSC(=S)N(CN(C)C)C1`, for which the growth inhibition in assay [1] is 20.2%; in assay [2], 37%; in assay [3], 6%; in assay [4] it was -10.7%; in assay [5], -5%; in assay [6] it was 26.4%.

For the compound `O=C(O)C(=N\Nc1ccccc1)/C(=N\Nc1ccccc1)C(=O)O`, the growth inhibition in assay [1] is 30.7%; in assay [2] it was -6.25%; in assay [3], 33.9%; in assay [4] it was 21.8%; in assay [5], 24.2%; in assay [6], 7.3%.

With `Cc1ccccc1C(O)(c1nccn1C)c1nccn1C`, the growth inhibition in assay [1] is 8.75%; in assay [2], 5.5%; in assay [3], 19.9%; in assay [4] it was 9.55%; in assay [5], 18.2%; in assay [6] it was 37.3%.

In the case of `NC(C1SCCS1)C(O)C(O)C(O)CO` (stereo not given), the growth inhibition in assay [1] was -5.55%; in assay [2], -27.6%; in assay [3], -1.9%; in assay [4], -3.7%; in assay [5] it was 3.1%; in assay [6] it was -3.95%.
